Hit rate of the full screen: of about 16,000 compounds, about 5,800 (36%) were called active. Inconclusive results (about 23%) are left out. The list shows a part of the results. Unmarked numbers belong to inactive results. Calls follow the shape of the dose curve; as a rule, active = well fitted curve in the direction sought with a large enough effect; inconclusive = small, poorly fitted or top-dose-only effect, or effect the other way; inactive = no such curve, though single readings can be large or run the other way. Peptide text beside a SMILES is read from it.
What follows are molecules tested against Cytochrome P450 2C19 (Homo sapiens) (UniProt P33261) (assay: Cytochrome panel assay with activity outcomes). Conditions: recombinant CYP, pro-luciferin dealkylation, luminescence, p450-cyp2c19; series mostly up to 57.1 µM; activity, negative = inhibition: at the top concentration.
Cytochrome P450 2C19 (Homo sapiens), sequence (P33261 whole entry, looked up): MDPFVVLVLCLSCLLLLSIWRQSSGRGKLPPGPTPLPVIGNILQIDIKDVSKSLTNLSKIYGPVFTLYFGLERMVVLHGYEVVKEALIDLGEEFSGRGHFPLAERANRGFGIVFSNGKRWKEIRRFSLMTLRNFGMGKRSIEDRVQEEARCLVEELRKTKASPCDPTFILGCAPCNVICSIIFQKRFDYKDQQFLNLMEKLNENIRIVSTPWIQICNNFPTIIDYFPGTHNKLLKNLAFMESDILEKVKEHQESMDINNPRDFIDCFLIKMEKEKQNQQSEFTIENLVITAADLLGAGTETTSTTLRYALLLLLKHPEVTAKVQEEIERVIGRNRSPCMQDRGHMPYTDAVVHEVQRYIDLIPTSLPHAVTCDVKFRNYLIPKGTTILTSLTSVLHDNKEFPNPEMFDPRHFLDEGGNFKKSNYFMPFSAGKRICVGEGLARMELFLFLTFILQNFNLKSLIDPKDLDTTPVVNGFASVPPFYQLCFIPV
% is scaled to controls: 0 for no effect and ±100 for the full control effect.

| SMILES | AC50 | activity, negative = inhibition |
| --- | --- | --- |
| O=C(Nc1ccc(C(=O)Nc2ccc(C(=O)Nc3ccc(S(=O)(=O)O)c4cc(S(=O)(=O)O)cc(S(=O)(=O)O)c34)cc2)cc1)Nc1ccc(C(=O)Nc2ccc(C(=O)Nc3ccc(S(=O)(=O)O)c4cc(S(=O)(=O)O)cc(S(=O)(=O)O)c34)cc2)cc1 |  | -38.1% |
| C[C@](N)(Cc1ccc(O)c(O)c1)C(=O)O |  | 26% |
| Cc1ccc(CNC(=O)C2CCCN2C(=O)NCc2ccccc2)cc1 (stereo not given) | 10 µM (active) |  |
| CCNc1ncc2nc(-c3ccc(F)cc3)c(=O)n(-c3ccccc3)c2n1 |  | 14.6% |
| Cc1ccc(NC(=S)NC2CCCC2)cc1 | 3.55 µM (active) |  |
| CCC(=O)N1CCc2cc(S(=O)(=O)NC(C(=O)NCc3ccc(F)cc3)C(C)C)ccc21 (stereo not given) |  | -14.1% |
| CS(=O)(=O)Nc1cccc(-c2ccc3ncnc(NCc4cccs4)c3c2)c1 | 15.8 µM (active) |  |
| c1ccc(C(c2ccccc2)N2CC[C@@]3(CCCNC3)C2)cc1 |  | -21% |
| CCCCC#Cc1ccccc1CC(=O)Nc1ccccc1 | 0.794 µM (active) |  |
| CC(C)c1ccccc1-n1c(SCC(=O)N2CCN(c3ccccc3)CC2)nnc1-c1cccnc1 | 11.2 µM (active) |  |
| COc1cc(OC)cc(C(=O)NC(=S)Nc2ccc(Cl)c(C(=O)O)c2)c1 |  | -28.3% |
| COc1cc(CN2CCCCC2)cc2cc(C(=O)O)c(=O)oc12 |  | 21% [at 11.4 µM] |
| COCCn1c(=O)c(-c2cccc(C#N)c2)nc2cnc(N3CCNCC3)nc21 |  | -35.5% |
| CCOC(=O)C1CCN(C(=O)c2ccccc2NC(C)=O)CC1 |  | -27.7% |
| CC(=O)N[C@@H](CC(=O)O)C(=O)N[C@@H](CCC(=O)O)C(=O)O (Ac-Asp-Glu-OH) | inactive |  |
| COc1ccc(C(=O)N2CCC3(CCCN(C)C3)CC2)cc1 |  | -24.1% |
| CC(C)CN1CCC2(CC1)CCN(C(=O)c1cc(C(F)(F)F)cc(C(F)(F)F)c1)CC2 |  | 14.1% |
| N#Cc1c(N2CCCCC2)nc(N)c2c(N)nc3c(c12)CC(c1ccccc1)O3 (stereo not given) | 6.31 µM (active) |  |
| CN1C[C@H](c2ccccc2)C(O)([C@]2(c3ccccc3)CN(C)C[C@@H](c3ccccc3)C2=O)[C@H](c2ccccc2)C1 (stereo not given in full) |  | 7.29% [at 11.4 µM] |
| CN(C)c1ccc(-c2cncnc2NCCN2CCOCC2)cc1 | 6.31 µM (active) |  |
| CCOC(=O)N1CCN(c2nc(-c3ccco3)cc(C(F)(F)F)n2)CC1 | 4.47 µM (active) |  |
| COc1ccc(-c2cn3c(C)c(C(=O)NCCN4CCOCC4)sc3n2)cc1 |  | -22.6% |
| C[C@@H](C(=O)NCCF)[C@H]1C[C@]1(C)[C@H](NC(=O)OCc1ccccc1)c1ccccc1 | 1.26 µM (active) |  |

| SMILES | AC50 | activity, negative = inhibition |
| --- | --- | --- |
| O=c1c(-c2ccccc2)nc2cnc(Oc3cccc(Cl)c3)nc2n1C1CC1 |  | -83.9% |
| COc1ccc2c(CC(=O)NCC3CCC(C(=O)O)CC3)cc(=O)oc2c1 (stereo not given) |  | -27.3% |
| O=C1c2ccccc2C(=O)N1CCSC(=S)N1CCOCC1 | 1.58 µM (active) |  |
| N#CC(C#N)=C(N)/C(C#N)=C/c1ccc(O)cc1 |  | 0.416% |
| CN1CCN(c2ccc([N+](=O)[O-])cc2NC(=O)c2ccccc2Cl)CC1 |  | -22% |
| C#CCCCO/N=C1/C[C@@H](O)[C@@H](O)[C@@H]2[C@@H]3C(=O)N(C4CCCCC4)C(=O)[C@H]3CC[C@H]12 |  | 4.77% [at 11.4 µM] |
| C[C@H](NC[C@H](O)CP(=O)(O)CC1CCCCC1)c1ccc(Cl)c(Cl)c1 |  | -9.58% |
| OCCCNc1ncnc2[nH]ncc12 |  | 36.5% [at 11.4 µM] |
| N[C@@](CC(=O)O)(Cc1ccccc1)C(=O)O |  | 22.4% [at 11.4 µM] |
| N#Cc1cccc(-c2nc3cnc(Nc4ccccc4)nc3n(C[C@H]3CCCO3)c2=O)c1 |  | 5.15% |
| CC1(C)S[C@@H]2[C@H](NC(=O)[C@@H](NC(=O)N3CCNC3=O)c3ccccc3)C(=O)N2[C@H]1C(=O)O | inactive |  |
| C=CCSc1nc(NC)c2sccc2n1 | 14.1 µM (active) |  |
| CCCn1c(=O)c2[nH]c(-c3ccc(OCC(=O)NCCN)cc3)nc2n(CCC)c1=O |  | 14.9% |
| O=C(CSc1nc2ccccc2o1)NC(=O)NCc1ccccc1 | 3.55 µM (active) |  |
| O=C(Nc1cccc(F)c1)N1CCC2(CC1)CCN(C(=O)c1cnccn1)CC2 |  | 5.51% |
| O=C(Oc1ccccc1)N1CCC[C@@]2(CCN(c3ncccn3)C2)C1 | 2.51 µM (active) |  |
| CN(C)c1ccc(-c2cncnc2NCc2ccccc2)cc1 | 0.398 µM (active) |  |
| c1ccc(-c2nc3ccccc3o2)nc1 | 14.1 µM (active) |  |
| Cc1ccc(-n2c(=O)[nH]cc(C(=O)N3CCc4ccccc43)c2=O)cc1 |  | -9.61% |
| O=C(Nc1cccc(-c2cn3cccnc3n2)c1)c1ccco1 |  | -20.9% |
| CC[C@H]1CN(C)[C@H]2Cc3c([nH]c4ccccc34)C(=O)C[C@H]1[C@H]2C(=O)OC |  | 22.2% [at 11.4 µM] |
| CC(C)CN1CCCC2(CCN(C(=O)c3cnccn3)CC2)C1 |  | -12.2% |
| CN1CCN(c2ncc3nc(CCc4ccccc4)c(=O)n(Cc4ccc(F)cc4)c3n2)CC1 |  | -34.9% |

| SMILES | AC50 | activity, negative = inhibition |
| --- | --- | --- |
| Cc1cc(C)cc(-n2c(C)cc(C=C(C#N)C#N)c2C)c1 | 5.62 µM (active) |  |
| C=CCn1c(=O)c2c(nc(Br)n2Cc2ccccc2Cl)n(C)c1=O | 0.794 µM (active) |  |
| O=C1C2CCCN2C(c2ccc(F)cc2)N1c1nccs1 (stereo not given) | 14.1 µM (active) |  |
| CCN(/C=N/c1sc2c(c1C#N)CCCCC2)CC | 1.26 µM (active) |  |
| COc1cc2c(CCNC(C)=O)c[nH]c2cc1O |  | -15.4% |
| O=S(=O)(NCc1cc(-c2ccccc2Cl)no1)c1ccc(Cl)cc1 | 0.0562 µM (active) |  |
| O=C(NCC1CCCO1)/C(=C\c1ccco1)NC(=O)c1ccccc1 (stereo not given) |  | 16.1% |
| O[C@H](CCCN1CCN(c2ncc(F)cn2)CC1)c1ccc(F)cc1 |  | -16.9% |
| O=C(O)Cn1ccnc1[N+](=O)[O-] |  | 4.05% [at 11.4 µM] |
| COCCNc1ccnc(-c2c(C)noc2C)n1 |  | -17.2% |
| COC(=O)c1[nH]c2cc(OC)ccc2c1NC(=O)c1ccc2c(c1)OCO2 | 10 µM (active) |  |
| O=[N+]([O-])c1cccnc1N1CCOCC1 |  | -23.4% |
| Cc1cc(SCC(=O)c2ccccc2)nc(SCC(=O)c2ccccc2)n1 | 2 µM (active) |  |
| COc1ccc(CCNC(=O)Cn2c(=O)oc3ccccc32)cc1OC |  | -24.7% |
| O=C(CSc1nnc(CNc2ccc(F)cc2)o1)N1c2ccccc2Sc2ccccc21 | 2.82 µM (active) |  |
| CNC(=S)NNC(=O)c1sccc1OCc1ccc(C)cc1 | 5.01 µM (active) |  |
| CON(C)C(=O)c1nnc2c(n1)[nH]c1ccccc12 |  | -38.3% [at 11.4 µM] |
| Cc1ccc(-c2cc(C(=O)NCc3ccco3)c3ccccc3n2)s1 | 3.98 µM (active) |  |
| C[C@@H]1CN(CCCn2c3ccccc3c3ccccc32)C[C@H](C)N1 | 3.16 µM (active) |  |
| Cc1cc(C)c2nc3c(c([C@H](O)[C@@H]4CCCCN4)c2c1)CC/C3=C/c1ccc(Cl)cc1 |  | -6.83% [at 11.4 µM] |
| O=C1CC[C@H](NC(=O)c2ccccc2)C(=O)N1 |  | 28.7% [at 11.4 µM] |
| O=C(CSc1nnc2c3ccccc3c3ccccc3c2n1)Nc1ccccc1 | 2 µM (active) |  |
| Cc1noc(C)c1C(=O)N1CCC2(CCN(Cc3cc(C(F)(F)F)cc(C(F)(F)F)c3)CC2)CC1 |  | -3.13% |

| SMILES | AC50 | activity, negative = inhibition |
| --- | --- | --- |
| Cc1ccc(CNC(=O)Cc2csc(Nc3nc(=S)[nH]c4ccccc34)n2)cc1 | 2.24 µM (active) |  |
| O=C(O)Cc1nn(Cc2ccc(Br)cc2F)c(=O)c2ccccc12 |  | -24.3% |
| CCCS(=O)(=O)N1CCCC(C(=O)NCCN(C)Cc2ccccc2)C1 (stereo not given) |  | -12.9% |
| Cc1nc2cncnc2n(C2CC2)c1=O | 3.98 µM (active) |  |
| Cc1cccc(CNc2nc(-c3cccnc3)nc3ccccc23)c1 | 10 µM (active) |  |
| Cc1ccc(C(=O)N/C(=C\c2ccc(Br)cc2)c2nc(=S)[nH][nH]2)cc1 | 11.2 µM (active) |  |
| COC(=O)[C@@H]1CC[C@H](C)[C@@H](c2ccc(C)cc2)N1C(=O)c1ccc(/C=N\O[C@@H](C)c2cn([C@H](CO)Cc3ccccc3)nn2)cc1 | 3.98 µM (active) |  |
| Cc1ccc(S(=O)(=O)N[C@@H](CCc2ccccc2)CC(=O)C(C)(C)C)cc1 | 1.58 µM (active) |  |
| CC(=O)N1CCc2cc(Br)cc(S(=O)(=O)N3CCN(C(=O)c4ccco4)CC3)c21 | 4.47 µM (active) |  |
| CCN(CC)N=Nc1[nH]nc2nc(C)cc(C)c12 |  | -25.4% |
| C=CCNc1nc(-c2ccc(Cl)cc2)cs1 | 3.16 µM (active) |  |
| COc1ccc(NC(=O)C2(c3ccc(NC(=O)c4ccc(OC(C)=O)cc4)cc3)CCCC2)cc1 |  | 0.405% |
| CCN1C(=O)[C@H]2[C@H]3[C@H](O)[C@H](O)C/C(=N/O[C@@H]4O[C@@H](COC(C)=O)[C@@H](OC(C)=O)[C@@H](OC(C)=O)[C@H]4OC(C)=O)[C@H]3CC[C@@H]2C1=O |  | 16.6% [at 11.4 µM] |
| Nn1c(SCC(=O)N2CCOCC2)nnc1-c1ccccc1Cl |  | 8.68% |
| Cc1c(C(=O)O)nc(/C=C\C(=O)O)[nH]c1=O |  | 18.2% [at 11.4 µM] |
| COc1cc2c(cc1NC(=O)c1cc(-c3cccnc3)nc3ccc(C)cc13)oc1ccccc12 | 3.55 µM (active) |  |
| COC(=O)CCSc1cc([N+](=O)[O-])cc2c1c(C1OCCS1)nn2-c1ccccc1 (stereo not given) | 25.1 µM (active) |  |
| CC(=O)OC[C@@H]1O[C@@H](O/N=C2/C[C@@H](O)[C@@H](O)[C@@H]3[C@@H]4C(=O)N([C@@H](C)c5ccccc5)C(=O)[C@H]4CC[C@H]23)[C@H](OC(C)=O)[C@H](OC(C)=O)[C@@H]1OC(C)=O |  | -3.3% [at 11.4 µM] |
| CCC(=O)O[C@@H]1[C@H](C)O[C@H](O[C@H]2[C@@H](N(C)C)[C@H](O)[C@@H](O[C@@H]3[C@@H](CC=O)C[C@@H](C)[C@@H](O)/C=C\C=C/C[C@@H](C)OC(=O)C[C@@H](OC(=O)CC)[C@H]3OC)O[C@H]2C)C[C@]1(C)O |  | -40.3% [at 25.6 µM] |
| CO[C@@H]1COC(=O)[C@H](C)NC(=O)[C@@H](C)COC(=O)CCC[C@H]1C |  | 15.2% [at 11.4 µM] |
| O=C(/C=C/c1ccc(Br)cc1)NC1CCCCCC1 |  | -28.3% |
